The values below come from PubChem BioAssay (NCI).

A short description of assay [1]: NCI Yeast Anticancer Drug Screen. Data for the rad50 strain (AID 155).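 Further: 0% = growth of vehicle-only cultures of the same strain.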 Conditions: S. cerevisiae rad50 strain growth inhibition; at 50.0 µM; hits give high values. An outline of the steps:
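A DNA repair-deficient yeast mutant serves as the test organism; compound-induced growth inhibition is calculated against vehicle-treated cells.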

Assay [2] in a line: NCI Yeast Anticancer Drug Screen. Data for the mec2-1 strain (AID 157). Conditions: S. cerevisiae mec2-1 strain, at 50.0 µM, hits give high values. The gist of the method:
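Mutant yeast (mec2-1) grown with compound; growth inhibition relative to vehicle control reported.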

The nature of assay [3]: NCI Yeast Anticancer Drug Screen. Data for the sgs1 mgt1 strain (AID 161).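 Further: 0% = growth of cultures given vehicle only.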 As to conditions: S. cerevisiae sgs1 mgt1 strain, at 50.0 µM, hits give high values. An outline of the steps: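 This yeast growth screen uses a strain with defined DNA-repair lesions; compound-treated growth is compared with vehicle-treated growth.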
Assay [4] is described as follows: NCI Yeast Anticancer Drug Screen. Data for the cln2 rad14 strain (AID 165).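 Further: 0% = growth equal to vehicle treated cultures.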 Conditions: S. cerevisiae cln2 rad14 strain, at 50.0 µM, hits give high values. An outline of the steps: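 Readout is yeast growth inhibition versus vehicle-treated controls, using a strain with cln2 and rad14 alterations exposed to compound.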
Assay [5] is described as follows: NCI Yeast Anticancer Drug Screen. Data for the bub3 strain (AID 167). Conditions: S. cerevisiae bub3 mutant strain, at 50.0 µM, hits give high values. An outline of the steps:
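Inhibition values come from growth of compound-treated mutant yeast normalised to vehicle-treated controls.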

Assay [6] is described as follows: NCI Yeast Anticancer Drug Screen. Data for the mlh1 rad18 strain (AID 175). As to conditions: S. cerevisiae mlh1 rad18 strain growth inhibition; at 50.0 µM; hits give high values. An outline of the steps: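 Genetically defined yeast (DNA repair-deficient) exposed to compounds; growth inhibition determined relative to vehicle.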

The panel holds about 79,000 compounds, 15% with a hit somewhere; the sample as a whole holds those more often. Values without a mark were called inactive. Activity calls are given as the source filed them. No stated cut-off is given here; in the data, active means growth inhibition above about 70%; inactive means the rest. Where a SMILES comes first, the peptide text is derived from it. The star is where a group is joined. Trt = c1ccc(C(c2ccccc2)(c2ccccc2)*)cc1

As for `F[Si](c1ccccc1)(c1ccccc1)c1cccc2ccccc12`, the growth inhibition in assay [1] was 98.7% (active); in assay [2] it was 98.6% (active); in assay [3], 99.2% (active); in assay [4] it was 98.8% (active); in assay [5] it was 98.5% (active); in assay [6] it was 98.8% (active).

Regarding `Cc1ncc(-c2ccccc2)o1`, the growth inhibition is -20.2% in assay [1]; -21.2% in assay [2]; -1.75% in assay [3]; -7% in assay [4]; -19.9% in assay [5]; -15.7% in assay [6].

With `Cc1nnc(N=Nc2c(O)[nH]c3ccccc23)[nH]c1=O`, the growth inhibition in assay [1] is 7.05%; in assay [2], 1.2%; in assay [3], -6.65%; in assay [4] it was -0.2%; in assay [5] it was 2.65%; in assay [6], 16.1%.

For `COc1cccc(OC(=O)Nc2ccccc2)c1`, the growth inhibition in assay [1] was 2.6%; in assay [2], -10.6%; in assay [3], -9.85%; in assay [4], -41.3%; in assay [5], -20.6%; in assay [6], 3.25%.

Turning to `CC1(C)C=Cc2c(ccc3[nH]c4occc4c(=O)c23)O1`, the growth inhibition in assay [1] was 23.4%; in assay [2] it was -21.8%; in assay [3], -16.8%; in assay [4] it was 14.2%; in assay [5], 11.4%; in assay [6] it was -0.3%.

For `C[N+](C)(C)CC(=O)N/N=C(/Cc1nc2c3c(ccc2[nH]c1=O)C(=O)c1ccccc1C3=O)C(=O)Nc1ccc(Cl)c(Cl)c1`, the growth inhibition in assay [1] was 1.05%; in assay [2], -6.8%; in assay [3] it was -7.8%; in assay [4], 18.8%; in assay [5], 7.5%; in assay [6], 30.9%.

As to `O=c1c(F)cn2c(=O)n1CCCCCCCn1c(=O)c(F)cn(c1=O)CCCCCCC2`, the growth inhibition in assay [1] is 1.3%; in assay [2], -24.4%; in assay [3], 1.65%; in assay [4] it was 0.7%; in assay [5] it was -13.4%; in assay [6], 1.55%.

With `N#Cc1nc(/C=C/c2cccnc2)oc1N`, the growth inhibition in assay [1] is -1.9%; in assay [2] it was 6.7%; in assay [3] it was -8.1%; in assay [4], -3.65%; in assay [5] it was -6.55%; in assay [6], -56.6%.

Regarding `CC(C)CCCC(C)C1CCC2C3CCC4CC(O)C5(CC4(C)C3CCC12C)SCCS5` (centres undefined), the growth inhibition in assay [1] is 41%; in assay [2], 10.9%; in assay [3] it was 15.1%; in assay [4] it was 18.4%; in assay [5], -6.35%; in assay [6], 18.4%.

Turning to `CN(C)c1ccc(C2(c3ccc(N(C)C)cc3)OC(=O)c3cc(N(C)C)ccc32)cc1`, the growth inhibition in assay [1] is 4.55%; in assay [2], -6.2%; in assay [3] it was -0.75%; in assay [4], -31.7%; in assay [5], 16.4%; in assay [6], 33.7%.

For the compound `COc1ccc2c(c1)C(=O)[C@@](Nc1ccc(C=O)cc1)(OC)[C@@](OC)(c1ccc([N+](=O)[O-])cc1)O2`, the growth inhibition in assay [1] is 9.3%; in assay [2], -3.05%; in assay [3] it was 29.9%; in assay [4], 2.3%; in assay [5] it was -9.45%; in assay [6], 12.4%.

For the compound `O=C1c2cn[nH]c2N=C(Nc2ccccc2)C1N=Cc1ccc([N+](=O)[O-])cc1` (centres undefined), the growth inhibition was -32.6% in assay [1]; -45.2% in assay [2]; -13.8% in assay [3]; 12.5% in assay [4]; -24.3% in assay [5]; -17.9% in assay [6].

Turning to `COC(=O)C(NC(=O)C(N)CSC(c1ccccc1)(c1ccccc1)c1ccccc1)C(C)C` (centres undefined) (H-Cys(Trt)-Val-OMe; configuration not given here), the growth inhibition is 97.3% (active) in assay [1]; 98.6% (active) in assay [2]; 98.7% (active) in assay [3]; 95.2% (active) in assay [4]; 97.6% (active) in assay [5]; 98.5% (active) in assay [6].

`N#Cc1nc(C2CCC2)oc1N`: the growth inhibition in assay [1] is 2.3%; in assay [2] it was 5.85%; in assay [3], -15.3%; in assay [4], 18.6%; in assay [5], 1.55%; in assay [6], -41.5%.

Consider `NCCC(=O)OC1CCCc2c(O)c3c(c(O)c21)C(=O)c1ccccc1C3=O` (centres undefined), for which the growth inhibition in assay [1] is 98.8% (active); in assay [2], 99.4% (active); in assay [3], 99.4% (active); in assay [4], 98.9% (active); in assay [5] it was 98.8% (active); in assay [6], 99.2% (active).

Consider `O=C(O)Cc1ccc(-c2ccccc2)cc1`, for which the growth inhibition in assay [1] was 29.1%; in assay [2], 23.6%; in assay [3] it was 21.2%; in assay [4], 6.45%; in assay [5], 20.5%; in assay [6], 25.4%.

As to `COc1ccc(C(=O)c2ccccc2)c(N)c1`, the growth inhibition was 11.2% in assay [1]; 13.1% in assay [2]; -2.4% in assay [3]; -18.9% in assay [4]; -17.9% in assay [5]; 10.4% in assay [6].

Regarding `CN1c2cccc3cccc(c23)NC12CCCCC2`, the growth inhibition was 0.6% in assay [1]; -20.5% in assay [2]; -10.8% in assay [3]; -62.2% in assay [4]; 14.2% in assay [5]; -10.8% in assay [6].

Take `CC(=O)O[C@H]1CC[C@]2(C)[C@H]3C(=O)C=C4[C@@H]5C[C@@](C)(C(=O)O)CC[C@]5(C)CC[C@@]4(C)[C@]3(C)CC[C@H]2C1(C)C`: the growth inhibition in assay [1] was 31.2%; in assay [2], 23.8%; in assay [3], 41.5%; in assay [4], 52.1%; in assay [5], 26%; in assay [6] it was -5.75%.
